CHT inh: inhibitors of human choline transporter CHT | Q9GZV3 | CHT-expressing cells, membrane potential dye, choline response; stronger effect = lower value | B-score at 10 µM | actives 0.86% (n = 310,000);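 active = B-score over 3 SD under the library average, and starting fluorescence ratio not unusually high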;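 also: choline stimulus applied at its EC90 after an EC20 pre-addition; B-score computed on integrated fluorescence ratio after choline addition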
Target sequence (Q9GZV3 whole entry, looked up): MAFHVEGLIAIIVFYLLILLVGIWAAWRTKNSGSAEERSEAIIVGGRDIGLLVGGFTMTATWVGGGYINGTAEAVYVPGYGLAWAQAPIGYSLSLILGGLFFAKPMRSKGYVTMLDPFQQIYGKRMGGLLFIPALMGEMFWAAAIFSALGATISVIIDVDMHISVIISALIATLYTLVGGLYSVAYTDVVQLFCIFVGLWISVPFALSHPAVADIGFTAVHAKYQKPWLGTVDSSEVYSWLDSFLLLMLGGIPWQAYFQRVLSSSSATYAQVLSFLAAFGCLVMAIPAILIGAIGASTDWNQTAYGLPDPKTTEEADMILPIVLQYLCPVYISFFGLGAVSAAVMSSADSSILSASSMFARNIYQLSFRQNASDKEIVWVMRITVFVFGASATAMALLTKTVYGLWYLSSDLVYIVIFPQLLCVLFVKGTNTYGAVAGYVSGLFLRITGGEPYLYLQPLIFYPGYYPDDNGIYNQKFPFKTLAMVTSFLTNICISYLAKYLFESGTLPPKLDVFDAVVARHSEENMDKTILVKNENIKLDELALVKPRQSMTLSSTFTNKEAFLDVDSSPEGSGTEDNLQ
TMEM16A act: activates or potentiates the mouse TMEM16A chloride channel; Q8BHY3; HEK293 TMEM16A/YFP-H148Q/I152L, iodide quench fluorescence; stronger effect = lower value; B-score at 10 µM; actives 0.3% (n = 340,000);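 active = fluorescence-ratio B-score plate-corrected deviation score at least 3 library SD below zero, with starting fluorescence score within 5 deviations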;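 also: channel opened by trigger with iodide after compound preincubation; score built on the fluorescence ratio of max minus min over baseline; more negative score means more quench and so TMEM16A activation or potentiation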
IDE inh: cellular human IDE inhibition | P14735 | HEK cells, FAbetaB cleavage, fluorescence polarization | inhibition, % at 5.59 µM | actives 0.41% (n = 320,000) | AID 434962;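 active = percent inhibition above the average of all tested compounds plus 3 SD, set per screening campaign, cut at about 16% in these data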;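 also: IDE supplied by intact live HEK cells; FP after avidin binding of uncleaved biotin substrate so inhibition keeps polarization high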
TMEM16A inh: blocks the mouse calcium-activated chloride channel TMEM16A. HEK293 TMEM16A/YFP iodide influx fluorescence, ionomycin. normalized B-score (activity score, 25-100; higher = stronger inhibition) at 10 µM. actives 1.2% (n = 310,000). AID 588511;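 active = ratio plate-corrected score three or more library SD toward inhibition, starting fluorescence score within five deviations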;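 also: score derived from kinetic fluorescence span divided by baseline fluorescence per well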
IDE act: boosts human insulin-degrading enzyme activity in HEK cells | FAbeta-B cleavage, fluorescence polarization; 0% vehicle, 100% cell-free pure enzyme wells | AID 493087 | actives 0.073% (n = 340,000) | activation, % at 5.96 µM;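 active = activation above the mean of all tested compounds plus 3 SD, set per screening campaign, cut at about 17% in these data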
CHT PAM: human CHT allosteric activation | B-score at 10 µM | actives 0.49% (n = 310,000) | CHT-expressing cells, membrane potential dye, choline EC20; stronger effect = higher value; LV-AA mutant CHT in HEK293 cells | Q9GZV3;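 active = initial fluorescence not abnormally high and integrated response B-score, plate-corrected, over 3 SD above library mean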
TMEM16A reconf: reconfirmed blocker of mouse TMEM16A calcium-activated chloride channel. HEK293 TMEM16A/YFP-H148Q, iodide quench fluorescence; ionomycin added to raise cell calcium. actives 39% (n = 2,300). inhibition, % at 10 µM. shares compounds with TMEM16A inh;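 active = mean duplicate percent inhibition, scaled so buffer wells are 0 and the reference blocker 100, over three buffer SD above buffer mean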
TMEM16A Ca cntr: counter-screen for TMEM16A inhibitors: effect on calcium mobilization | shares compounds with TMEM16A inh | actives 2% (n = 2,300) | calcium response (% of ionomycin), % at 10 µM | TMEM16A/YFP HEK293, Fluo4 calcium mobilization | AID 652231;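 active = duplicate-averaged calcium signal over 20% of the ionomycin maximum, relative to buffer baseline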;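 also: each well's signal is peak minus trough fluorescence divided by its pre-addition baseline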
Parental YFP cnt: counter-screen for TMEM16A inhibitors: effect in parental YFP-HEK293 cells | 2,300 tested, under 10 active | iodide YFP quench, ionomycin | YFP ratio F(max-min)/F0 at 10 µM | AID 652233 | shares compounds with TMEM16A inh;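 active = yellow fluorescent protein signal ratio exceeding the buffer control mean by over 5 SD of those controls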;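 also: ratio is mean of duplicate wells from kinetic YFP trace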
ClC-1 rat inh: rat ClC-1 inhibition, TMEM16A specificity screen; shares compounds with TMEM16A inh; CHO ClC-1-YFP, iodide influx fluorescence quench; iodide control reads 0, buffer control 100; ratio percent, % at 10 µM; 2,300 tested, under 10 active;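 active = duplicate-mean ratio percent above the mean of iodide-only control wells, which defines zero, plus 5 of their SD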;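 also: higher percent means stronger block of ClC-1 iodide influx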
A number is an active result; 0 = inactive; - = no result given. Hits are enriched below; roughly 2.7% of the tested compounds scored in any of these assays.

SMILES	CHT inh	TMEM16A act	IDE inh	TMEM16A inh	IDE act	CHT PAM	TMEM16A reconf	TMEM16A Ca cntr	Parental YFP cnt	ClC-1 rat inh
O=C1C2CC=CCC2C(=O)N1c1nccs1 (centres undefined)	-	0	-	-	0	-	-	-	-	-
CNS(=O)(=O)c1cccc(C(=O)OCC(=O)/C=C2/N(C)c3ccccc3C2(C)C)c1	0	0	0	0	0	0	21%	0	0	0
Cc1ccc(S(=O)(=O)NCC(c2ccco2)S(=O)(=O)c2ccccc2)cc1 (centres undefined)	0	0	0	25	0	0	0	0	0	0
Cc1nn(C)c(N)c1[N+](=O)[O-]	0	0	0	0	0	0	-	-	-	-
COc1ccc(-c2nn(-c3ccccc3)cc2/C=N/NC(=O)c2ccc3c(c2)OCO3)cc1	0	-	0	0	-	0	-	-	-	-
CCCCn1c(=O)c2ccccc2c2ccccc2c1=O	0	0	0	0	0	0	-	-	-	-
COC(=O)Cc1nnc(NC(=O)C(C)C)s1	0	0	0	25	0	0	0	0	0	0
CN1/C(=C\C(=O)COC(=O)c2ccc(O)c(O)c2)C(C)(C)c2ccccc21	0	-	0	100	-	0	70%	0	0	0
O=C(NCC1CCCO1)C(c1cccs1)N(Cc1ccccc1Cl)C(=O)c1ccc(-c2ccccc2)[nH]1 (centres undefined)	0	0	0	0	0	0	-	-	-	-
CC(=O)c1ccc(NC(=O)N2CCN(c3ccc(C)cc3)C(C)C2)cc1 (centres undefined)	0	0	0	25	0	0	0	0	0	0
COc1ccc(CNC(=O)C2CCN(S(=O)(=O)c3ccc4c(c3)CC(C)N4C(C)=O)CC2)cc1 (centres undefined)	0	0	0	0	0	0	-	-	-	-
CN(C)CCCN(C(=O)c1ccc([N+](=O)[O-])o1)c1nc2cc3c(cc2s1)OCO3	0	0	0	0	0	0	-	-	-	-
O=c1c(Cc2ccccc2)c(O)c2cccc3c4c(n1c23)CCCC4	0	0	0	25	0	0	41.0%	0	0	0
Cc1ccc(S(=O)(=O)N(CC(=O)O)Cc2ccco2)cc1	0	0	0	0	0	0	-	-	-	-
Cc1ccnc(Nc2nc(-c3ccc(F)cc3)cs2)c1	0	0	0	100	0	0	0	0	0	0
Cn1ccnc1C1CCCCN1Cc1nc(-c2ccc3c(c2)OCO3)no1 (centres undefined)	0	0	0	0	0	0	-	-	-	-
CC(C)Cc1nc(N2CCN(C(=O)c3ccco3)CC2)c(C#N)c2c1CCCC2	0	0	0	25	0	0	0	0	0	0
O=C(CCSc1nc(-c2ccc3c(c2)OCO3)cc(C(F)(F)F)n1)NCc1ccccc1	0	0	0	0	0	0	-	-	-	-
COc1ccc(S(=O)(=O)Nc2ccccc2C(=O)Nc2nc(-c3ccc(F)cc3)cs2)cc1OC	0	0	0	100	0	0	50%	0	0	0
Cc1ccc(S(=O)(=O)NC2=C(N3CCN(c4ccccc4F)CC3)C(=O)c3ccccc3C2=O)cc1	0	0	0	0	0	0	-	-	-	-
Cn1cc(CNC(=O)c2cc(COc3ccc4c(c3)CCCC4)on2)cn1	0	0	0	25	0	0	0	0	0	0
CCC(=O)N(CCC(c1ccco1)c1ccccc1OC)Cc1cccs1 (centres undefined)	0	0	0	100	0	0	0	0	0	0
O=C(Nc1cccnc1)c1ccccc1-c1nc(-c2ccccc2F)no1	0	0	0	25	0	0	0	0	0	0
COc1ccc(CCNC(=O)c2ccc(-c3cccc([N+](=O)[O-])c3)o2)cc1OC	0	0	0	0	0	0	-	-	-	-
O=C(Nc1ccc(C2=NCCN2)cc1)c1ccc(C(=O)Nc2ccc(C3=NCCN3)cc2)c([N+](=O)[O-])c1	0	0	0	0	0	0	-	-	-	-
SMILES	CHT inh	TMEM16A act	IDE inh	TMEM16A inh	IDE act	CHT PAM	TMEM16A reconf	TMEM16A Ca cntr	Parental YFP cnt	ClC-1 rat inh
Cc1cccc(C)c1OCc1cc(C(=O)N(Cc2c(C)nn(C)c2C)C2CC2)no1	0	0	0	25	0	0	22%	0	0	0
COc1ccc(Cl)cc1NC(=O)CN(C)C1CCCCC1	0	0	0	0	0	0	0	0	0	0
CCN(C[C@H]1N[C@@](Cc2ccccc2)(C(=O)OC)[C@H]2C(=O)N(Cc3ccccc3)C(=O)[C@@H]12)C(=O)Nc1ccc(Cl)cc1	-	-	0	-	0	-	-	-	-	-
CCOC(=O)CNc1c(-c2ccc(O)cc2)nc2ccc(Cl)cn12	0	0	0	0	0	0	-	-	-	-
C=Cn1cc[n+](CC(=O)c2ccc(OC)cc2)c1	0	0	0	0	0	0	-	-	-	-
CCCCOc1ncnc2c1[nH]c1ccc(OCC)cc12	0	0	0	0	0	0	-	-	-	-
O=C(NCc1ccncc1)C(=O)Nc1nc(C23CC4CC(CC(C4)C2)C3)cs1	0	0	0	100	0	0	18.0%	0	0	0
CCOc1ccc(OCCC(=O)N(CC)CC(=O)Nc2ccccc2C(F)(F)F)cc1	0	0	0	0	0	0	-	-	-	-
CCc1ccccc1N(CC)C(=O)CCc1nc(-c2ccc(C)cc2)no1	0	0	0	100	0	0	30%	0	0	0
Cc1ccc(S(=O)(=O)N2CCN(C(=O)COC(=O)CC(C)c3ccccc3)CC2)c(C)c1 (centres undefined)	-	0	-	-	0	-	-	-	-	-
COCCN(C(=O)CNC(=O)c1ccco1)C(C(=O)NC1CCCC1)c1ccc(F)cc1 (centres undefined)	0	0	0	0	0	0	-	-	-	-
CC(OC(=O)C1CC1)C(=O)Nc1cc(Cl)cc(Cl)c1 (centres undefined)	-	0	0	-	0	-	-	-	-	-
Cc1ccc(NC(=O)c2c(C(F)(F)F)nn(C)c2SCc2cccc(C(F)(F)F)c2)cc1C	0	0	0	100	0	0	0	0	0	0
CCCCN(C(=O)C(C)Oc1ccc(Br)cc1)c1c(N)n(CC(C)C)c(=O)[nH]c1=O (centres undefined)	-	0	0	-	0	-	-	-	-	-
CCOc1ccc(C2C(C(=O)OC)=CN(C(C)c3ccccc3)C=C2C(=O)OC)cc1 (centres undefined)	0	0	0	0	0	0	-	-	-	-
CC(Oc1ccc(Cl)cc1)C(=O)NCCN1C(=O)S/C(=C\c2cccnc2)C1=O (centres undefined)	0	0	0	25	0	0	55%	0	0	0
COc1ccc(CC2(CO)CCN(CC3=Cc4cc(Cl)ccc4OC3)CC2)cc1	0	0	0	25	0	0	16%	0	0	0
CC(=O)Nc1cccc(NC(=O)CSc2ncc(-c3ccc(Cl)cc3)n2Cc2ccco2)c1	0	0	0	100	0	0	32%	0	0	0

Assay outcomes (PubChem BioAssay)
